Results as given in PubChem BioAssay AID1159580 (chemical genetic matrix, 2015).
Values joined by “and” are separate entries in the source; they are usually repeats but may differ in a detail not shown here. Identical values can stand only once. Hit rate of the full screen: of about 5,500 compounds, about 2,000 (36%) were called active. Another 18% or so got no clear call; they are omitted. No stated cut-off is given here; in the data, active means normalized growth mostly below about 0.91 (no sharp cut-off); inconclusive means no clear call, values can overlap the other calls; inactive means mostly above about 0.92. The list shows a part of the results.

Test: chemical genetic growth profiling, strain panel (AID 1159580);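 further: tested at 20 µM; growth read once vehicle control cultures reached saturation at 30 °C; 1 = growth at the plate median or of vehicle wells; lower values mean less growth of the strain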
Settings: S. cerevisiae deletion strains, growth OD

Measured: normalized growth

C[C@H](N)[C@H](O)c1ccc(O)c(O)c1
inactive: locus YAL013W, strain DEP1, hits give low values 1 | locus YAL021C, strain ccr4, hits give low values 1.01 | locus YAL026C, strain drs2, hits give low values 1.01 | locus YAL030W, strain snc1, hits give low values 1 | locus YBL061C, strain skt5, hits give low values 1.01 | locus YBR009C, strain hhf1, hits give low values 0.997 | locus YBR021W, strain FUR4, hits give low values 0.991 | locus YBR023C, strain chs3, hits give low values 0.999 | locus YBR171W, strain sec66, hits give low values 0.991 | locus YBR229C, strain ROT2, hits give low values 0.991 | locus YBR231C, strain swc5, hits give low values 0.982 | locus YBR279W, strain paf1, hits give low values 1.02 | locus YCL011C, strain gbp2, hits give low values 1.01 | locus YCL016C, strain dcc1, hits give low values 0.987 | locus YCL029C, strain bik1, hits give low values 0.993 | locus YCL061C, strain MRC1, hits give low values 1 | locus YCL069W, strain vba3, hits give low values 1.01 | locus YCR088W, strain abp1, hits give low values 1 | locus YDL005C, strain med2, hits give low values 0.996 | locus YDL035C, strain GPR1, hits give low values 1 | locus YDL040C, strain nat1, hits give low values 1 | locus YDL074C, strain BRE1, hits give low values 0.983 | locus YDL101C, strain DUN1, hits give low values 0.992 | locus YDL185W, strain tfp1, hits give low values 0.982 | locus YDL192W, strain arf1, hits give low values 0.979 | locus YDR001C, strain nth1, hits give low values 1.01 | locus YDR069C, strain doa4, hits give low values 1.01 | locus YDR101C, strain arx1, hits give low values 1.01 | locus YDR137W, strain rgp1, hits give low values 1 | locus YDR159W, strain sac3, hits give low values 1.01 | locus YDR162C, strain NBP2, hits give low values 0.999 | locus YDR195W, strain ref2 0.991 | locus YDR297W, strain sur2, hits give low values 1.01 | locus YDR318W, strain mcm21, hits give low values 0.98 | locus YDR334W, strain swr1, hits give low values 0.997 | locus YDR335W, strain msn5, hits give low values 1.01 | locus YDR388W, hits give low values 0.992 | locus YDR392W, strain spt3, hits give low values 0.926 | locus YDR502C, strain sam2, hits give low values 0.99 | locus YEL003W, strain gim4, hits give low values 1.01 | locus YEL037C, strain rad23, hits give low values 1 | locus YEL061C, strain CIN8 (second series), hits give low values 1.01 | locus YEL061C, strain CIN8, hits give low values 1 | locus YER015W, strain faa2, hits give low values 1 | locus YER016W, strain bim1, hits give low values 1.01 | locus YER110C, hits give low values 0.97 | locus YER111C, strain swi4, hits give low values 1 | locus YER155C, strain BEM2 (second series), hits give low values 0.994 | locus YER155C, strain BEM2, hits give low values 0.999 | locus YER167W, strain BCK2, hits give low values 1.02 | locus YFR010W, strain ubp6, hits give low values 1 | locus YGL078C, strain dbp3, hits give low values 0.962 | locus YGL086W, strain mad1, hits give low values 0.996 | locus YGL167C, strain pmr1, hits give low values 0.995 | locus YGL173C, strain kem1, hits give low values 1.01 | locus YGL227W, strain vid30, hits give low values 0.992 | locus YGL240W, strain doc1, hits give low values 1.01 | locus YGL248W, strain PDE1, hits give low values 0.988 | locus YGL253W, strain hxk2, hits give low values 1.02 | locus YGR135W, strain pre9, hits give low values 0.948 | locus YGR252W, strain gcn5, hits give low values 0.91 | locus YHR013C, strain ard1, hits give low values 1.01 | locus YHR027C, strain rpn1, hits give low values 0.996 | locus YHR030C, strain SLT2, hits give low values 1.01 and 1 | locus YHR079C, strain IRE1 (second series), hits give low values 0.993 | locus YHR079C, strain IRE1, hits give low values 1 | locus YHR094C, strain hxt1, hits give low values 0.991 | locus YHR129C, strain ARP1, hits give low values 0.996 | locus YHR142W, strain chs7, hits give low values 0.993 | locus YHR200W, strain rpn10, hits give low values 0.985 | locus YIL066C, strain RNR3, hits give low values 0.998 | locus YIL073C, strain SPO22, hits give low values 1.01 | locus YIL125W, strain kgd1, hits give low values 0.975 | locus YIR030C, strain dcg1, hits give low values 0.988 | locus YJL092W, strain hpr5, hits give low values 1 | locus YJL095W, strain BCK1 (second series), hits give low values 1.01 | locus YJL095W, strain BCK1, hits give low values 0.978 and 1.02 | locus YJL115W, strain asf1, hits give low values 1.01 | locus YJL129C, strain trk1, hits give low values 0.986 | locus YJL134W, strain LCB3, hits give low values 1 | locus YJL154C, strain vps35, hits give low values 1.01 | locus YJL164C, strain tpk1, hits give low values 1.01 | locus YJL166W, strain qcr8, hits give low values 0.992 | locus YJL168C, strain set2, hits give low values 0.978 | locus YJL187C, strain SWE1 (second series), hits give low values 0.985 | locus YJL187C, strain SWE1, hits give low values 0.998 | locus YJR043C, strain POL32, hits give low values 1.01
